Hits are enriched below; roughly 28% of the tested compounds scored in any of these assays.
Mac1 fbg enh: enhancers of CD11b/CD18 adhesion to fibrinogen, primary screen, K562 cells, luminescence; Integrin beta-2 (Homo sapiens) + Integrin alpha-M (Homo sapiens), P05107+P11215; ATPlite luminescence; activation, % at 10 µM; hit rate 0.07% among 93,000; AID 1499, 2009;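 active means 10 µM primary screen giving 50% or more activity, confirmed by 40% or more on retest at that dose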
Target sequence (P05107 whole entry, looked up, other chains not shown): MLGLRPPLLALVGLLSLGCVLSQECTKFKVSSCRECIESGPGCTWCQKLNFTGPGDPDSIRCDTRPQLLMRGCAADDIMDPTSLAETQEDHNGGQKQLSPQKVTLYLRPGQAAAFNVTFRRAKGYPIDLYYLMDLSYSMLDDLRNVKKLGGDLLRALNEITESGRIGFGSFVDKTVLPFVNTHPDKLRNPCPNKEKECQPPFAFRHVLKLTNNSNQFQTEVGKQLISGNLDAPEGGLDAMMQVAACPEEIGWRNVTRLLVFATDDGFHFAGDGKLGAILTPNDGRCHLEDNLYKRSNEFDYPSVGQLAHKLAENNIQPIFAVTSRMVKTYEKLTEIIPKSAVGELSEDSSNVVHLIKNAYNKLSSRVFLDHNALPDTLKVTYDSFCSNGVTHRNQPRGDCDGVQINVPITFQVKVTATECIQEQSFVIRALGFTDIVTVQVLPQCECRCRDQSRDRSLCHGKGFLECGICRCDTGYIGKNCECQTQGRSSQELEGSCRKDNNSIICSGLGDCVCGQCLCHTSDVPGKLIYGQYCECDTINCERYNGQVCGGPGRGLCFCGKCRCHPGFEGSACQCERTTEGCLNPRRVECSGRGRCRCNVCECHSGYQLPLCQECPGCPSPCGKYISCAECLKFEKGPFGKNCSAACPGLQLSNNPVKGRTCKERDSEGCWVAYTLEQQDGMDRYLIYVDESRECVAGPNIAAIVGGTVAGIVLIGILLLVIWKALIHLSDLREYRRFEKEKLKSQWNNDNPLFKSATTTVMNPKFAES
CYP2C19 activ: human CYP2C19 activators, primary screen, biochemical, luminescence; Cytochrome P450 2C19 (Homo sapiens), P33261; recombinant CYP2C19, luciferin-H EGE luminescence; hits give high values; 0 = fully inhibited enzyme, 1 = untreated enzyme; activation factor at 5 µM; 96,000 tested, under 10 active; AID 1025, 2008;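 active means activation factor of at least 2 at 5 µM in the primary screen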
CYP2C9 activ: human CYP2C9 activators, primary screen, biochemical, luminescence | recombinant CYP2C9, luciferin-H conversion; hits give high values; factor 1 = untreated enzyme, 0 = blocked | activation factor at 5 µM | hit rate 1.4% among 96,000;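 active means activation factor of 2 or more for CYP2C9 at a 5 µM dose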
CYP2C9 inhib: blockers of cytochrome P450 2C9 activity – biochemical, luminescence, ADME assay, primary screen; hit rate 20% among 96,000; CYP2C9 Supersomes, luciferin-H conversion; AID 777, 2007; P11712; inhibition, % at 5 µM;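 active means blocking of liver enzyme CYP2C9 beyond about 50% at 5 µM, limit read from the data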
CYP2C19 inhib: blockers of cytochrome P450 2C19 activity – biochemical, luminescence, ADME assay, primary screen; CYP2C19 Supersomes, luciferin-H EGE luminescence, 30 min; inhibition, % at 5 µM; hit rate 21% among 96,000; AID 778, 2007;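 active means CYP2C19 inhibition above a set limit at 5 µM in the primary screen, cut at about 50% in these data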
CD11b adhes inh: inhibitors of CD11b/CD18 adhesion to fibrinogen, primary screen, K562 cells, luminescence; Integrin beta-2 (Homo sapiens) + Integrin alpha-M (Homo sapiens), P05107+P11215; ATPlite luminescence; Mn2+ added to activate the integrin; inhibition, % at 10 µM; hit rate 0.54% among 93,000;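 active means primary inhibition of 50% or more at 10 µM, then 40% or more on retest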
Large screens that a line does not name were inactive.

C/C(=N\OCC(=O)NC12CC3CC(CC(C3)C1)C2)c1cc2ccccc2o1	none (no result: CYP2C19 activ, CYP2C9 activ, CYP2C9 inhib, CYP2C19 inhib)
Cc1cccc(NC(=O)C2(C)CC3c4ccccc4C2c2ccccc23)c1 (stereo unspecified)	none (no result: Mac1 fbg enh, CD11b adhes inh)
CCCCCn1c(=NC(C)=O)c(C#N)cc2c(=O)n3ccccc3nc21	none
C[N+]1(CCOc2ccc([N+](=O)[O-])cc2)CCOCC1	none
O=[N+]([O-])c1cccc(C2Nc3cccc4cccc(c34)N2)c1	none (no result: CYP2C19 activ, CYP2C9 activ, CYP2C9 inhib, CYP2C19 inhib)
Cc1cc(C)nc(NC(=O)CN2C(=O)c3ccccc3C2=O)n1	none
O=C(NC1CCCCCC1)C1CCN(S(=O)(=O)c2ccccc2)CC1	none
Cc1cc(C)n(S(=O)(=O)c2ccc(Cl)c(Cl)c2Cl)n1	CYP2C19 inhib 69
Nc1ccc(S(=O)(=O)c2ccc(Cl)cc2)cc1	CYP2C9 activ 3.7, CYP2C19 inhib 86
NC(=O)C(F)(F)C12OC3C4C5CC(C6C5C3C61)C42 (stereo unspecified)	none
CCOC(=O)c1cccc(NC(=O)CN(C)S(=O)(=O)c2cnc[nH]2)c1	CYP2C9 inhib 94, CYP2C19 inhib 54
CSCC[C@H](NC(=O)OC(C)(C)C)c1nnc(SCC=C(C)C)o1	CYP2C9 inhib 57, CYP2C19 inhib 51
CCOc1ccc(NC(=O)c2nn(C)cc2Br)cc1	CYP2C9 activ 2.1
Nn1c(=O)c2ccccc2n2c(SCc3ccccc3)nnc12	none
CCCCOn1c(C)c(C(=O)OCC)c2c3no[n+]([O-])c3ccc21	CYP2C9 inhib 62 (no result: Mac1 fbg enh, CD11b adhes inh)
O=C(NCCc1csc(-c2ccccc2)n1)c1cccs1	CYP2C9 inhib 74
CCOCCCn1c(SCC(=O)/C(C#N)=C(\C)N)nc2ccccc2c1=O	none (no result: CYP2C19 activ, CYP2C9 activ, CYP2C9 inhib, CYP2C19 inhib)
N#C/C(=C(/O)COC(=O)c1ccc2c(c1)OCCO2)c1nc2ccccc2[nH]1	CYP2C9 inhib 76, CYP2C19 inhib 60
Cc1ccc2c(c1)C1CN(C)CCC1N2C(=O)Nc1ccc(Cl)cc1 (stereo unspecified)	none
Cc1ccc(C)c(S(=O)(=O)N2CCN(C(=O)c3cnccn3)CC2)c1	CYP2C9 inhib 51.1, CYP2C19 inhib 50.9
Cc1cc2cc(CNC(=O)c3ccc(S(=O)(=O)N4CCCCC4)cc3)ccc2[nH]1	CYP2C9 inhib 79
Oc1ccc(-c2[nH]ncc2-c2ccc(Cl)cc2)c(O)c1	CYP2C9 inhib 91, CYP2C19 inhib 92 (no result: Mac1 fbg enh, CD11b adhes inh)
NS(=O)(=O)c1ccc(NC(=O)Cn2ncc3c2-c2ccccc2OC3)cc1	none
Cc1c(NC(=O)CCCCCN2C(=O)C3C4C=CC(C4)C3C2=O)c(=O)n(-c2ccccc2)n1C (stereo unspecified)	none
CC1(O)N(Cc2ccccc2)C(=O)OC12CCCCC2 (stereo unspecified)	CYP2C19 inhib 74
CCn1c(SCC(=O)NCCOc2ccccc2)nc2ccccc2c1=O	CYP2C9 inhib 57, CYP2C19 inhib 69
Cc1cccc(OCC2=N/C(=C\N(C)C)C(=O)O2)c1	CYP2C19 inhib 67.3
CSc1ccc(/C=N\NC(=O)CNc2ccc(C)cc2)cc1	none (no result: Mac1 fbg enh, CD11b adhes inh)
COc1ccc(S(=O)(=O)Nc2cc(C)ccc2OC)cc1C	CYP2C9 inhib 80, CYP2C19 inhib 100
CCSc1ncc(Cl)c(C(=O)Nc2ccc(S(=O)(=O)Nc3onc(C)c3C)cc2)n1	CYP2C9 inhib 58
CCOC(=O)CNC(=O)CSc1nc2cccnc2n1C	none
COc1ccc(NC(=O)CN2CCN(c3ccccc3F)CC2)cc1	CYP2C9 inhib 68.5, CYP2C19 inhib 55.0
CCOC(=O)Cn1c(=O)oc2cc(S(=O)(=O)N3CCCc4ccccc43)ccc21	CYP2C9 inhib 77, CYP2C19 inhib 77
Cc1sc(NC(=O)C(C)C)c(C(=O)Nc2ccccc2)c1C	none (no result: Mac1 fbg enh, CD11b adhes inh)
CCCNC(=O)NCCc1c(C)[nH]c2ccccc12	CYP2C9 activ 2.5

Compound activity deposited in PubChem BioAssay by Sanford-Burnham Center for Chemical Genomics.
